# Rows were chosen to be rich in hits. Some 19% of all compounds tested hit in one or more screens of this group.
# DT40 TDP1 no CPT: qHTS for Inhibitors of human tyrosyl-DNA phosphodiesterase 1 (TDP1): qHTS in cells in absence of CPT | DT40 Tdp1-/- hTDP1 cells, no CPT, ATP luminescence, 48 h | Potency, µM (titrated, usually from 46.2 µM), without a hit: top-dose activity change, negative = growth inhibition, usual class: inhibitors | hit rate 15% among 420,000; note: potency is the fitted concentration of half-maximal effect; nearly all actives have a fitted effect of over 55% in size
#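 Growth kinetics read by CellTiter-Glo luminescence after ≥48 hr at 37 °C. Cells: DT40 Tdp1-/- stably carrying human TDP1, 400 per well, compound exposure in the absence of CPT (DMSO vehicle).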
# HT1080 IDH1KD tx: kills HT-1080 cells with IDH1 knockdown | HT-1080 IDH1 knockdown viability, ATP luminescence, 48 h | Potency, µM (titrated, usually from 46.1 µM), for the others: at the top dose activity, negative = toxicity, most hits filed as cytotoxic | hit rate 2% among 360,000 | AID 686971;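 note: potency is the fitted concentration of half-maximal effect; 0% = DMSO wells and -100% = cell-free medium wells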
#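 CellTiter-Glo luminescence after 48 h compound exposure at 37 degrees C of IDH1-knockdown HT-1080 cells in 5% FBS RPMI. %Activity scaled between DMSO wells and cell-free media wells, with curves fitted and assigned curve classes.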
# TDP1 cell CPT: growth inhibition of DT40 Tdp1-/-;hTDP1 cells with camptothecin (screen for TDP1 inhibitors). chicken DT40 Tdp1-/-;hTDP1 cells + 20 nM CPT, ATP luminescence, 48 h. Potency, µM (top dose mostly 46.2 µM), inactives show at the highest dose activity change, negative = growth inhibition, actives largely listed as inhibitors. hit rate 12% among 420,000. AID 686979; note: potency is the fitted concentration of half-maximal effect; nearly all actives have a fitted effect of over 55% in size
#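 Cell growth measured by CellTiter-Glo luminescence after a minimum 48 h, 37 C compound exposure with 20 nM CPT in Tdp1-knockout DT40 cells stably expressing hTDP1, seeded 400/well; qHTS titration format.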
# HT1080-NT tox: kills 2HG-producing HT-1080-NT fibrosarcoma cells; HT-1080-NT fibrosarcoma viability, CellTiter-Glo ATP luminescence, 48 h; Potency, µM (highest dose often 46.1 µM), for the others: at the highest dose activity, negative = less viability, usual class: cytotoxic; hit rate 1.6% among 360,000; AID 686970;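 note: NT is the 2HG producing partner of a matched IDH1 knockdown line; potency is the fitted concentration of half-maximal effect; 0% = DMSO-treated cells and -100% = media-only wells without cells; nearly all actives have a fitted effect of over 55% in size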
#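 Fibrosarcoma NT cells, 750 per well in 5% FBS RPMI, were exposed to compound for 48 hours. Viability: CellTiter-Glo luminescence.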
# ELG1 DNA repair: ELG1-dependent DNA repair inhibition; HEK293T ELG1-luciferase reporter, luminescence, 16 h; DNA damage induced by 5-fluorouridine; Potency, µM (highest dose often 46.1 µM), without a hit: at the highest dose activity change, negative = inhibition, hits mostly inhibitors; hit rate 2.3% among 330,000; note: potency is the fitted concentration of half-maximal effect; nearly all actives have a fitted effect of over 55% in size
#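 Quantitative HTS, concentration-response format. 2,000 cells/well co-treated with 5-fluorouridine and compound, 16 hr in 5% CO2 at 37 °C; ONE-Glo luminescence read after 30 min.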
# IL1B secr inh: inhibitors of inflammasome signaling (IL-1 beta secretion); THP-1 LPS/ATP IL-1B secretion, AlphaLISA, 16 h; active compounds read low; activity change, % at 57.5 µM; hit rate 4.7% among 360,000; AID 743279; in the data active = activity change below about -50%; inconclusive = mostly about -30% to -49%
#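 THP-1 cells pretreated 1 hr with compounds (up to 57.5 uM final), then stimulated with LPS (250 ng/mL final) plus ATP (1.25 mM final); secreted IL-1B measured by AlphaLISA after 16 hr, decreased signal indicating inhibition.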
# * marks the source's active call; other numbers are inactive results; ? = inconclusive; . = no result given; [ ] = remark or other dose. Unless noted, calls come from the whole dose curve; as a rule, active = well fitted curve in the direction sought with a large enough effect; inconclusive = small, poorly fitted or top-dose-only effect, or another doubt; inactive = no such curve, though single readings can be large; an effect the other way counts as inactive or inconclusive. Unless noted, % is set by controls: 0 for no effect and ±100 for the full control effect.
SMILES,DT40 TDP1 no CPT,HT1080 IDH1KD tx,TDP1 cell CPT,HT1080-NT tox,ELG1 DNA repair,IL1B secr inh
CCOC(=O)c1[nH]c(C)c(C(=O)Nc2cccc(Cl)c2C)c1C,16µM*,7.9µM*,10µM*,11µM*,-11%,22
COCCNC(=O)CCn1c(=O)[nH]c2cc(OC)c(OC)cc2c1=O,-1%,.,-14%,.,.,.
CC(=O)C(N=Nc1ccccc1)(Sc1nnc(-c2ccccc2)n1-c1ccccc1)C(C)=O,16µM*,-30%,?,-28%,-14%,-5
CC1CCC(C(=O)NNC(=O)c2cc(-c3ccco3)[nH]n2)CC1 (stereo not drawn),16µM*,14%,18µM*,18%,2%,-4
CCOc1ccc(-n2cc(C(=O)Nc3cccc(C)n3)c3cc(OC)c(OC)cc3c2=O)cc1,26µM*,-7%,?,-4%,.,-11
CCOc1ccc(-n2nc3ccc(NC(=O)COc4ccccc4C)cc3n2)cc1,18µM*,.,?,.,.,.
Cc1cccc(C)c1NC(=O)CNC(=O)Cn1nc(C)c(C)c(C#N)c1=O,-3%,21%,9%,13%,0%,-15
Nc1ccc(NC(=O)c2cccc(C(=O)Nc3ccc(N)cc3Cl)c2)c(Cl)c1,16µM*,16µM*,18µM*,?,-20%,0
COc1cc(OC)cc(-c2c(Sc3ccccc3)c3cc(-c4ccc5c(c4)OCCO5)ccc3n2C)c1,-28%,4%,-19%,12%,.,9
CCc1ccccc1NC(=S)NCCSc1ccc(Cl)cc1,?,?,?,-19%,?,-98*
COc1ccccc1N1CCN(C(=O)c2ccc(CS(=O)c3ccccc3C)o2)CC1 (stereo not drawn),13µM*,.,12µM*,.,.,.
Cc1ccc(NS(=O)(=O)c2ccc(-c3cnc(C4CC4)o3)cc2)c(C)c1,1µM*,0.82µM*,1.5µM*,?,4%,35
O=Cc1[nH]c2ccccc2c1N(C(=O)CCl)c1ccccc1,15µM*,23µM*,10µM*,16µM*,?,.
C=C1C=C(C)n2ncc(C(=O)Nc3cccc4cnccc34)c2N1,11µM*,.,16µM*,.,.,.
CCCCNC(=S)Nc1ccc(SC(F)F)cc1,?,?,-12%,?,-1%,-105*
CCOC(=O)c1ccc(NC(=O)Cc2coc3cc4c(cc23)CCC4)cc1,?,-11%,?,-7%,?,12
CC(C)Oc1ccc(CNC(=O)c2cnc3sc(N4CCCC4)nn3c2=O)cc1,-29%,.,-23%,.,.,.
CNC(=O)C[C@H]1C(=O)N(CCc2ccccc2)C[C@@H]1Cc1ccccc1,?,7%,-6%,8%,.,2
CCOc1ccc(C2c3c(oc4ccc(C)cc4c3=O)C(=O)N2c2nc(C)c(C)s2)cc1OC (stereo not drawn),7.3µM*,.,?,.,.,.
O=C(O)C1CCC(c2ccc(-c3ccccc3)cc2)CC1 (stereo not drawn),16%,-2%,0%,0%,?,6
Cc1ccc(S(=O)(=O)NNC(=S)NC(=O)c2ccc([N+](=O)[O-])cc2)cc1,3%,-2%,1%,-2%,11%,15
Cc1cccc(C)c1NC(=O)CN(C)CC(=O)N1CC(=O)Nc2ccccc21,-4%,3%,10%,-1%,-10%,30
Cc1sc2c(c1C)c(=O)n(-c1ccc(Cl)cc1)c(=O)n2Cc1cc(=O)n2cc(Br)ccc2n1,-4%,.,1%,.,.,.

# Bioassay records: PubChem, National Center for Advancing Translational Sciences (NCATS)
